This note sets out measurements from PubChem BioAssay (EPA / NIEHS).

Assay [1] has as its target human CYP2A6, CYP2A6 (gene 1548) (UniProt P11509). The experiment in a line: NVS_ADME_hCYP2A6: NovaScreen (NVS) CYP450-related Enzyme Activity (ADME) Assay for human CYP2A6 (AID 2283099). The essentials: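 Cell-free fluorescence readout of recombinant human CYP2A6 expressed in insect cells, read 0.5 h after dosing; loss of signal versus acetonitrile negative control. Primary screen in duplicate at 10 uM; actives re-run in concentration-response up to 20 uM.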

For assay [2], the target named is human CYP2B6, CYP2B6 (gene 1555) (UniProt P20813). The experiment in a line: NVS_ADME_hCYP2B6: NovaScreen (NVS) CYP450-related Enzyme Activity (ADME) Assay for human CYP2B6 (AID 2283101). A digest of the protocol: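 Cell-free recombinant enzyme assay with a fluorogenic substrate; fluorescence intensity read 1 hour after dosing. Loss of signal relative to acetonitrile negative control indicates inhibition. Primary screen run in duplicate at 10 uM, actives then tested in concentration series.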

In assay [3] the target is human CYP1A2, CYP1A2 (gene 1544) (UniProt P05177). The experiment in a line: NVS_ADME_hCYP1A2: NovaScreen (NVS) CYP450-related Enzyme Activity (ADME) Assay for human CYP1A2 (AID 2283102).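 As to AC50: potency for inhibition since loss of fluorescence marks reduced CYP1A2 activity.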 The essentials:
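Cell-free recombinant human CYP1A2 expressed in insect cells, with fluorogenic substrate; fluorescence intensity read 0.5 h after dosing. Loss of signal relative to acetonitrile baseline scored. Primary screen in duplicate at 10 uM; actives retested in concentration series.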

Assay [4] concerns the target human CYP2D6, CYP2D6 (gene 1565) (UniProt P10635). The experiment in a line: NVS_ADME_hCYP2D6: NovaScreen (NVS) CYP450-related Enzyme Activity (ADME) Assay for human CYP2D6 (AID 2283107). A digest of the protocol: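 Cell-free assay using recombinant enzyme expressed in insect cells, with fluorescence-intensity readout of enzyme activity 1 hour after chemical dosing. Loss of signal versus acetonitrile negative control indicates inhibition. Primary screen ran in duplicate at 10 uM; actives were retested in concentration series.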

Assay [5] has as its target human CYP2C9, CYP2C9 (gene 1559) (UniProt P11712). The experiment in a line: NVS_ADME_hCYP2C9: NovaScreen (NVS) CYP450-related Enzyme Activity (ADME) Assay for human CYP2C9 (AID 2283108). The essentials:
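Fluorescence readout of CYP2C9 activity (SF9-expressed human enzyme) at 0.75 h. The primary screen used 10 uM in duplicate, with concentration-response follow-up for actives; acetonitrile was the negative control.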

The target in assay [6] is human AKT serine/threonine Kinase 1 (AKT1), AKT1 (gene 207) (UniProt P31749). The experiment in a line: NVS_ENZ_hAKT1: NovaScreen (NVS) Enzymatic Assay for human AKT serine/threonine Kinase 1 (AKT1) (AID 2283138). The essentials: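 Cell-free recombinant enzyme with substrate; activity read by fluorescence intensity after electrophoretic mobility shift separating substrate from product, 1 h after dosing. Single-concentration duplicates at 25 uM, then singleton concentration-response up to 50 uM; loss of signal versus DMSO.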

In assay [7] the target is human Caspase 4 (CASP4), CASP4 (gene 837) (UniProt P49662). The experiment in a line: NVS_ENZ_hCASP4: NovaScreen (NVS) Enzymatic Assay for human Caspase 4 (CASP4) (AID 2283143). A digest of the protocol: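 The cell-free assay used E. coli-expressed enzyme with a fluorogenic substrate, read 2 h after dosing. Signal loss was scored versus DMSO. Screening was in duplicate at 25 uM, then singleton concentration-response up to 50 uM.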

The target in assay [8] is human CYP19A1, CYP19A1 (gene 1588) (UniProt P11511). The experiment in a line: NVS_ADME_hCYP19A1: NovaScreen (NVS) CYP450-related Enzyme Activity (ADME) Assay for human CYP19A1 (AID 2283098). The essentials:
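Biochem, cell-free; recombinant enzyme + specific substrate; fluorescence intensity at 0.5 h post-dose; 10 uM duplicate primary, conc. series for actives; acetonitrile = negative control/baseline; positive and negative controls on every plate.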

The target of assay [9] is human CYP1A1, CYP1A1 (gene 1543) (UniProt P04798). The experiment in a line: NVS_ADME_hCYP1A1: NovaScreen (NVS) CYP450-related Enzyme Activity (ADME) Assay for human CYP1A1 (AID 2283100). The essentials:
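Cell-free fluorescence assay of recombinant human CYP1A1 activity with a specific substrate, read 1 h after dosing. Compounds were screened in duplicate at 10 uM, then hits tested in concentration-response up to 20 uM; acetonitrile served as baseline.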

For assay [10], the target named is Cytochrome P450 3A4 (Homo sapiens) (UniProt P08684). The experiment in a line: NVS_ADME_hCYP3A4: NovaScreen (NVS) CYP450-related Enzyme Activity (ADME) Assay for human CYP3A4 (AID 2283110). The essentials: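 Compounds were first screened in duplicate at 10 uM against recombinant CYP3A4 produced in insect cells, then actives were run in concentration series. Enzyme activity was measured by fluorescence after 0.33 hour, with acetonitrile as baseline.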
Cytochrome P450 3A4 (Homo sapiens), sequence (P08684 whole entry, looked up): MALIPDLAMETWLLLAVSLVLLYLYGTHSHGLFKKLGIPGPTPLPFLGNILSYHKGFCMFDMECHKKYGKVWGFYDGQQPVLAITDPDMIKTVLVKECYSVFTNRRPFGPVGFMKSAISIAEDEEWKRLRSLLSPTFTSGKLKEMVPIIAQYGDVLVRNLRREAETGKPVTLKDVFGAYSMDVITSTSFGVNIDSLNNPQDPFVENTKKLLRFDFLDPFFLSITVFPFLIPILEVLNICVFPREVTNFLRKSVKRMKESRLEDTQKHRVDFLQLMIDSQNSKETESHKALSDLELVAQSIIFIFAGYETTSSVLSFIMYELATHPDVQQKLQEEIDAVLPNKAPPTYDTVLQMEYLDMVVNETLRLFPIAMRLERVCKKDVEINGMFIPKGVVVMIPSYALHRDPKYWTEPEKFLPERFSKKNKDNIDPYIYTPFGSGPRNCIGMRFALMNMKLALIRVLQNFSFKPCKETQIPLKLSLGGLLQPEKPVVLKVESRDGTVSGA

A further assay has as its target Caspase-3 (Homo sapiens) (UniProt P42574). The experiment in a line: NVS_ENZ_hCASP3: NovaScreen (NVS) Enzymatic Assay for human Caspase 3 (CASP3) (AID 2283139). A digest of the protocol:
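Recombinant human caspase-3 from E. coli with a fluorogenic substrate, read by fluorescence 1 h after dosing. Primary screen in duplicate at 25 uM. Actives (for example ≥30% inhibition) rerun as concentration-response up to 50 uM.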

Assay [11] addresses human Beta-secretase (BACE), BACE1 (gene 23621) (UniProt P56817). The experiment in a line: NVS_ENZ_hBACE: NovaScreen (NVS) Enzymatic Assay for human Beta-secretase (BACE) (AID 2283140).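 Also: hits are inhibitors that reduce fluorescent substrate signal versus DMSO.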 The essentials:
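Cell-free fluorescence-intensity assay of recombinant BACE1 expressed in SF9 cells, read 1 hour after dosing. Loss of signal indicates reduced protease activity, fitted relative to DMSO negative control. Primary screen at 25 uM in duplicate; actives followed in concentration series.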

Assay [12] has as its target rat CYP2A2, Cyp2a2 (gene 24895) (UniProt P15149). The experiment in a line: NVS_ADME_rCYP2A2: NovaScreen (NVS) CYP450-related Enzyme Activity (ADME) Assay for rat CYP2A2 (AID 2283116). A digest of the protocol: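 Cell-free recombinant rat CYP2A2 activity with fluorogenic substrate, fluorescence read 0.2 h after dosing. Chemicals screened at 10 uM in duplicate, hits then run in concentration-response up to 20 uM; signal loss versus acetonitrile baseline.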

The target in assay [13] is rat CYP2C11, Cyp2c11 (gene 29277) (UniProt P08683). The experiment in a line: NVS_ADME_rCYP2C11: NovaScreen (NVS) CYP450-related Enzyme Activity (ADME) Assay for rat CYP2C11 (AID 2283118). The essentials:
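Cell-free recombinant rat enzyme with fluorescent substrate; readout 0.33 h after dosing, loss of signal versus acetonitrile control. Initial duplicate single-point at 10 uM; actives rerun in concentration series.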

Another assay relates to rat CYP2C6, gene 293989. The experiment in a line: NVS_ADME_rCYP2C6: NovaScreen (NVS) CYP450-related Enzyme Activity (ADME) Assay for rat CYP2C6 (AID 2283120). A digest of the protocol: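 Cell-free recombinant rat CYP2C6 with fluorogenic substrate, read by fluorescence 1 h after dosing; acetonitrile as negative control. Primary screen at 10 uM in duplicate, actives then in concentration-response up to 20 uM.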

A further assay deals with rat CYP3A1, gene 25642. The experiment in a line: NVS_ADME_rCYP3A1: NovaScreen (NVS) CYP450-related Enzyme Activity (ADME) Assay for rat CYP3A1 (AID 2283126). A digest of the protocol:
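Cell-free recombinant CYP assay with fluorescent substrate, read 0.5 h after dosing. Screened at 10 uM in duplicate, hits at up to 20 uM in concentration-response; loss of signal versus acetonitrile baseline.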

The structures appear in SMILES notation. “And” between values parts separate entries of the source, which are not always exact repeats. Equal values may be shown once. Inconclusive results are not listed. Some compounds were tested as several samples or in several runs, with calls that do not always agree. The source made the active and inactive calls. The calls were made as follows: active = hit-call score of the fitted dose curve at least 0.9, where 1 is the maximum; inconclusive = response in the unintended direction; inactive = score below 0.9.

human Beta-secretase (BACE), BACE1 (gene 23621), sequence (P56817 whole entry, looked up): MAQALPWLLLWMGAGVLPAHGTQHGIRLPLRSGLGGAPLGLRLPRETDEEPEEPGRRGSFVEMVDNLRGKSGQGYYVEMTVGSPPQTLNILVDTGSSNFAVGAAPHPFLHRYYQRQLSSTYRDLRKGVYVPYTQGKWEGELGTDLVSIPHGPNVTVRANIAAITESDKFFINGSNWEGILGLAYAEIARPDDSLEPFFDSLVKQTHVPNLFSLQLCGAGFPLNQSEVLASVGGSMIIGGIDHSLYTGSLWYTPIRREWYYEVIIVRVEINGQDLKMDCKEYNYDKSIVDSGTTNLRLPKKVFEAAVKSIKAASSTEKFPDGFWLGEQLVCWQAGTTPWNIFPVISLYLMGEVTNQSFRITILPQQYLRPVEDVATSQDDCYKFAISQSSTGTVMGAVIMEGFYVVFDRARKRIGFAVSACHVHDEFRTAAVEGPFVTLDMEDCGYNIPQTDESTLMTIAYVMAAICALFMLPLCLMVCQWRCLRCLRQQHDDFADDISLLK
human CYP2C9, CYP2C9 (gene 1559), sequence (P11712 whole entry, looked up): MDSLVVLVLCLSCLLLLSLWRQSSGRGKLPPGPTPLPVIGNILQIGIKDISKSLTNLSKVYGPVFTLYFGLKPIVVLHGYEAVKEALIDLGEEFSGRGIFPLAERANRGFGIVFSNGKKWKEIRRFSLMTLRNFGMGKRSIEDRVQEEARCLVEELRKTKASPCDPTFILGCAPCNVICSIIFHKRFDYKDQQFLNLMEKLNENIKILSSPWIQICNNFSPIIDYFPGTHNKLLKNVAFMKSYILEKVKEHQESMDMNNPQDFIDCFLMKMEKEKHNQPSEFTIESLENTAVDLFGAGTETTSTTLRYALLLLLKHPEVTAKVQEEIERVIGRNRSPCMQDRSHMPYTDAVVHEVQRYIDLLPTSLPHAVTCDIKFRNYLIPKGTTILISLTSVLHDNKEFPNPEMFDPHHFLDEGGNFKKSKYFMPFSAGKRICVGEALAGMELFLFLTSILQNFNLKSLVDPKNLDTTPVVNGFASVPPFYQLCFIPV
human CYP1A2, CYP1A2 (gene 1544), sequence (P05177 whole entry, looked up): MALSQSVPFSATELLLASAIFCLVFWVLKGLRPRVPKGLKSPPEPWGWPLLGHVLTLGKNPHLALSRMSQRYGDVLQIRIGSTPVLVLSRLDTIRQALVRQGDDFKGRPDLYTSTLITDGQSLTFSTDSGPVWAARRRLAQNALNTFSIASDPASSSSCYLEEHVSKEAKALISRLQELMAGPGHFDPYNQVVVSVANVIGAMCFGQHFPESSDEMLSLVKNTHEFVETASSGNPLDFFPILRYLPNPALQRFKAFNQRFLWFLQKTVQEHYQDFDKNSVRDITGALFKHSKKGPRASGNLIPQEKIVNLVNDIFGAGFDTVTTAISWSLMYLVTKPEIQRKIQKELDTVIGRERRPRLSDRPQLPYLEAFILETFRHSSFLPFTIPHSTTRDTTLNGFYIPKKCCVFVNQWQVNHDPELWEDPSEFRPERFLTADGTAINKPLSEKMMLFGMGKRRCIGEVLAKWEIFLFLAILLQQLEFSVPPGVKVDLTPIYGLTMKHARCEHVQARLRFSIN
rat CYP2C11, Cyp2c11 (gene 29277), sequence (P08683 whole entry, looked up): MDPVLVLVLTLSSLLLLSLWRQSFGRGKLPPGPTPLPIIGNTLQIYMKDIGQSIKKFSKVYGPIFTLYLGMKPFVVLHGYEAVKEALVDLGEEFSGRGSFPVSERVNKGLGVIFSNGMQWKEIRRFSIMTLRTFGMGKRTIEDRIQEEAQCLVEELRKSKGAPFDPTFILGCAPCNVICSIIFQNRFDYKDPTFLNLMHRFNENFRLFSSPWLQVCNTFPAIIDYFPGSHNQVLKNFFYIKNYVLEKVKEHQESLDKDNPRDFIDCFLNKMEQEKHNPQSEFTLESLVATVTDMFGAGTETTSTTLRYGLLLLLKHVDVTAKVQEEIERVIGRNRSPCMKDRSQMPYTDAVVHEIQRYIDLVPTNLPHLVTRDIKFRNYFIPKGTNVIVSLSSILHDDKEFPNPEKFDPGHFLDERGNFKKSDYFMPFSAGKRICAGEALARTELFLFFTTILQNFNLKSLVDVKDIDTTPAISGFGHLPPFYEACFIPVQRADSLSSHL
rat CYP2A2, Cyp2a2 (gene 24895), sequence (P15149 whole entry, looked up): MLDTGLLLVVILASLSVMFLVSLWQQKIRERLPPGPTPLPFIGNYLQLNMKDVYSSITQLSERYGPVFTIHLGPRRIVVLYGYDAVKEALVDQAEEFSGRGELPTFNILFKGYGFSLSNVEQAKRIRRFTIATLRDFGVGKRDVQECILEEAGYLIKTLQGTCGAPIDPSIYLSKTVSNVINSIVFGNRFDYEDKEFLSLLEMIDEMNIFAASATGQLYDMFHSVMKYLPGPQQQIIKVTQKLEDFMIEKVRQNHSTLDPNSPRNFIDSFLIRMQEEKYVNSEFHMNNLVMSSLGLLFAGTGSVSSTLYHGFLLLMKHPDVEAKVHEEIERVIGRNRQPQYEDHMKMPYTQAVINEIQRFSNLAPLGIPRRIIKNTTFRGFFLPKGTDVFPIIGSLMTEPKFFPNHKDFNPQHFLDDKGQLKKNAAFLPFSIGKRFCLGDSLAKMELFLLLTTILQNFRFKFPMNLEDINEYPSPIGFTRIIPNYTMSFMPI
human CYP19A1, CYP19A1 (gene 1588), sequence (P11511 whole entry, looked up): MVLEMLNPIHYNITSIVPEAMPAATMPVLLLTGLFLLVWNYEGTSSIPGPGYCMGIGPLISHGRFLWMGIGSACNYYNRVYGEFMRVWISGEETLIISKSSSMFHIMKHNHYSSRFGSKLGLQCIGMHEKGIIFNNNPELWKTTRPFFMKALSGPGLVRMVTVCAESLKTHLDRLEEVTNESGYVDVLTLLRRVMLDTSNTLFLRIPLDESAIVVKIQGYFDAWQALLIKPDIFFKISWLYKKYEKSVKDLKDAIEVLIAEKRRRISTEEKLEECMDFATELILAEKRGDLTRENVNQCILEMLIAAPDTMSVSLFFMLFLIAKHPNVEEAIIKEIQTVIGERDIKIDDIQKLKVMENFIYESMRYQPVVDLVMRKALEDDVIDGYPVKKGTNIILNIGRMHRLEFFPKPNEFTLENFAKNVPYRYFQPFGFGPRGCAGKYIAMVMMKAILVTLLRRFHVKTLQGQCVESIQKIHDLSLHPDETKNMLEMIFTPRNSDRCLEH
human CYP1A1, CYP1A1 (gene 1543), sequence (P04798 whole entry, looked up): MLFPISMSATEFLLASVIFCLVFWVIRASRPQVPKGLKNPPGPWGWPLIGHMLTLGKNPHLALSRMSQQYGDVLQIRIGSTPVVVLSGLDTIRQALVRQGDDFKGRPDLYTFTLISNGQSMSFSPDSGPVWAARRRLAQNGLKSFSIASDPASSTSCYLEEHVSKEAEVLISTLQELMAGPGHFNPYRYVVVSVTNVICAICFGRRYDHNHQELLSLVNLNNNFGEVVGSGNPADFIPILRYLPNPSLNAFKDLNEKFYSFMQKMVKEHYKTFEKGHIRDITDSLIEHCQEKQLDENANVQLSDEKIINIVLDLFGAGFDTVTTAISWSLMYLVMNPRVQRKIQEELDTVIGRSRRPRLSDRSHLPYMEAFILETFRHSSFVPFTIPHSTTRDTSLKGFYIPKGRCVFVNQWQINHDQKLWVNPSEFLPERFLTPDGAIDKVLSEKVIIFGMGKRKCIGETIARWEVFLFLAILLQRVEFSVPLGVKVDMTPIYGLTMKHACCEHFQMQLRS
human CYP2A6, CYP2A6 (gene 1548), sequence (P11509 whole entry, looked up): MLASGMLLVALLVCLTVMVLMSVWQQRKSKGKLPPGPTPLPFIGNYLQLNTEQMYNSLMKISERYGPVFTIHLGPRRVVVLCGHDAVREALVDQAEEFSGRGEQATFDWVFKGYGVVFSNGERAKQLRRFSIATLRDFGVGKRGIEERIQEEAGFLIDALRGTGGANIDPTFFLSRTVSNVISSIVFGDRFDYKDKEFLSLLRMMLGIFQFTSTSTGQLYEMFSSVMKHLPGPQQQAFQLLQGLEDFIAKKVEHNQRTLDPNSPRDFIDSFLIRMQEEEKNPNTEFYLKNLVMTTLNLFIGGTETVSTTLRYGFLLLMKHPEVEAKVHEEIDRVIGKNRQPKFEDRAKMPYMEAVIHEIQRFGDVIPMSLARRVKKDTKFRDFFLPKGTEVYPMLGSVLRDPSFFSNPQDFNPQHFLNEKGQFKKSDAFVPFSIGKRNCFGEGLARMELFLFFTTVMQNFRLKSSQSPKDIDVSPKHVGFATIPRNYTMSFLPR
Caspase-3 (Homo sapiens), sequence (P42574 whole entry, looked up): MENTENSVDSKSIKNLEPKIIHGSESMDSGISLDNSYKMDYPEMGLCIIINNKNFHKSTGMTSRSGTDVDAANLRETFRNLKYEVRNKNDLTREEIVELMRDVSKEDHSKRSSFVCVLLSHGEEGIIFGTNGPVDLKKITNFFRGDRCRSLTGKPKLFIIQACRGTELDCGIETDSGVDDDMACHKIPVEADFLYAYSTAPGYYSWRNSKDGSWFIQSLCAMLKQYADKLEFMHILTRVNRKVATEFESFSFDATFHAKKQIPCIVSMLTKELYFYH

In general, AC50 refers to the concentration giving half of the maximal activity seen. For the molecule `S=c1[nH]c2ccccc2s1`, the AC50 in assay [1] was 4.85 µM (active); in assay [2], 1.28 µM (active); in [4], 6.77 µM (active); in assay [5], 7.33 µM (active). Further, the molecule was called inactive in assay [3], in assay [6] and in assay [7].

On to `Nc1nc(Cl)nc2c1ncn2[C@H]1C[C@H](O)[C@@H](CO)O1`, for which the molecule was classed as inactive in assay [8].

Regarding `CCCCCCC(C=O)=Cc1ccccc1`, the molecule was called inactive in assay [8].

As to `O=C(O)CN(CC(=O)O)CC(=O)O`, the result in [3] was inactive.

As to `O=C1OC(c2ccc(O)cc2)(c2ccc(O)cc2)c2ccccc21`, the result in assay [1] and in assay [2] was inactive. In addition, the AC50 in [5] is 6.81 µM (active).

In the case of `CC(N)=O`, the molecule was classed as inactive in assay [8].

With `CN(C)C(=O)NC1(c2ccccc2)CCN(CCC[C@]2(c3ccc(Cl)c(Cl)c3)CCCN(C(=O)c3ccccc3)C2)CC1`, the molecule was called inactive in assay [1]. For the same molecule, in assay [4], the AC50 was 1.25 µM (active).

With `CC(=O)OCC(COC(C)=O)OC(C)=O`, the molecule was classed as inactive in [9] and in assay [10].

For the molecule `CCC(C)N(C)C(=O)c1cc2ccccc2c(-c2ccccc2Cl)n1` (centres undefined), the call in assay [9] was inactive. In addition, the half-maximal activity concentration (AC50) in assay [5] is 4.2 µM (active).

As for `CC(=O)OC1CC(C)OC(C)O1` (centres undefined), the molecule was called inactive (in assay [9]; in assay [4]; in the assay with Caspase-3 (Homo sapiens)). Besides, the concentration at half-maximal activity (AC50) in [5] is 4.37 µM (active).

Consider `Cc1cc(Cc2ccc(N)c(C)c2)ccc1N`, for which the call in assay [3] was inactive.

As to `NC1CCCCC1`, the molecule was called inactive in assay [1] and in assay [2].

Take `CC(COCC(C)OC(=O)c1ccccc1)OC(=O)c1ccccc1` (centres undefined): in assay [2], the result was inactive. The AC50 in [3] was 8.75 µM (active).

On to `CC1(C)C(=O)NC(=O)N1CO`, for which the call in assay [1] and in assay [10] was inactive.

Consider `Cc1cc(SC2=C(O)C[C@@](CCc3ccc(N)cc3)(C(C)C)OC2=O)c(C(C)(C)C)cc1CO`, for which the outcome in [8] and in assay [11] was inactive.

For `COc1ccc(C(=O)Nc2nc3ccccc3c(NCc3ccccc3)c2C#N)cc1`, the call in assay [3] was inactive.

Turning to `COC(=O)[C@H]1[C@H]2C[C@@H]3c4[nH]c5cc(OC)ccc5c4CCN3C[C@H]2C[C@@H](OC(=O)c2cc(OC)c(OC)c(OC)c2)[C@@H]1OC`, in [9], the molecule was classed as inactive.

As for `C=CCc1ccc(OC)c(OC)c1`, the molecule was called inactive in [1].

With `CN(C)CCCN1c2ccccc2Sc2ccc(Cl)cc21`, the outcome in [9] and in assay [11] was inactive.

For the molecule `CC(C)(O)c1ccc(CNC(=O)c2cccnc2Oc2ccc(F)cc2)cc1`, in assay [9], the molecule was called inactive.

As to `CCc1nc(N)nc(N)c1-c1ccc(Cl)cc1`, the result in assay [1] and in assay [11] was inactive.

For `O=C(N[C@@H](c1ccccc1)[C@@H]1CCCCN1)c1cccc(C(F)(F)F)c1Cl`, the result in assay [8] and in [10] was inactive. Besides, the AC50 in assay [4] was 1.06 µM (active); in assay [5], 3.27 µM (active).

`CCN(CC)CCOc1ccc(C(=C(Cl)c2ccccc2)c2ccccc2)cc1`: the concentration at half-maximal activity (AC50) is 11.3 µM (active) in assay [2]; 2.38 µM (active) in assay [4]; 6.93 µM (active) in [5]; 3.22 µM (active) and 5.8 µM (active) in [12]; 6.05 µM (active) and 5 µM (active) and 325 nM (active) in [13]; 4.06 µM (active) and 3.54 µM (active) and 4.76 µM (active) with rat CYP2C6, gene 293989. Also, the AC50 in the assay on rat CYP3A1, gene 25642 is 6.26 µM (active); in assay [11], 14.7 µM (active). Besides, in [12], the molecule was classed as inactive.
